Reference: PubChem BioAssay (EPA / NIEHS)
Records with an inconclusive call do not appear. The source made the active and inactive calls. Rule for the calls, unless noted: active = hit-call score of the fitted dose curve at least 0.9, where 1 is the maximum; inactive = score below 0.9.

What was measured:
[1] = ATG_TAL_CIS: Attagene CIS-FACTORIAL HepG2 Assay for human TAL Basal Promoter (AID 2282966); settings: HepG2 Attagene cis-factorial TAL promoter reporter; actives raise or lower the signal;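 note: background control endpoint measuring basal TAL promoter reporter mRNA not a specific factor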
In short: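 Human hepatoma HepG2 cells, transfected with promoter-regulated reporter units, were treated 24 h. Reporter transcript levels, measured through RT-PCR and capillary electrophoresis, were fitted for gain or loss relative to DMSO.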

[2] = ATG_TGFb_CIS: Attagene CIS-FACTORIAL HepG2 Assay for human Transforming Growth Factor (TGF) (AID 2282967); settings: HepG2 Attagene CIS TGFb reporter, mRNA transcription; actives raise or lower the signal
In short: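 Bidirectional fitting relative to DMSO gave the endpoint. Underlying data: reporter mRNA from HepG2 cells carrying transiently transfected cis-regulated reporter constructs, harvested 24 h after dosing and analyzed by RT-PCR and capillary electrophoresis.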

[3] = ATG_VDRE_CIS: Attagene CIS-FACTORIAL HepG2 Assay for human Vitamin D Receptor Element (VDRE) (AID 2282968); settings: HepG2 VDRE cis-reporter transcription, actives raise or lower the signal
In short: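 Readout is VDRE-driven reporter mRNA reflecting endogenous factor activity in human HepG2 cells, sampled 24 h post-dose. Quantification used labelled RT-PCR products separated by capillary electrophoresis; bidirectional analysis relative to DMSO.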

[4] = target: X-box-binding protein 1 (Homo sapiens) (UniProt P17861); experiment: ATG_Xbp1_CIS: Attagene CIS-FACTORIAL HepG2 Assay for human X-box Binding Protein 1 (XBP1) (AID 2282972); settings: HepG2 XBP1 cis-element reporter, Attagene multiplex; actives raise or lower the signal
In short: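 Multiplexed cis-reporter readout in transfected HepG2 liver cells. Exposure lasted 24 hours. Activity in either direction was fitted against DMSO as negative control and baseline.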

[5] = ATG_M_19_TRANS: Attagene TRANS-FACTORIAL HepG2 Assay for M19 Transcription Factor (Internal Marker) (AID 2282974; active = hit-call score of the fitted dose curve at least 0.9, where 1 is the maximum); settings: HepG2 Attagene TRANS-FACTORIAL M19 internal marker reporter
In short: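 HepG2 cells transiently transfected with multiple GAL4-UAS reporter transcription units were exposed to chemicals for 24 h. Reporter mRNA was read by RT-PCR, 6-FAM primer extension, HpaI digestion and capillary electrophoresis; gain of signal fitted relative to DMSO.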

[6] = ATG_GAL4_TRANS: Attagene TRANS-FACTORIAL HepG2 Assay for GAL4 (Internal Marker) (AID 2282976; active = hit-call score of the fitted dose curve at least 0.9, where 1 is the maximum); settings: HepG2 Attagene TRANS GAL4 internal marker reporter
In short: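 Liver HepG2 line bearing multiplexed GAL4-UAS reporter constructs; 24 h chemical treatment. Transcripts were quantified as fluorescent fragments on capillary electrophoresis after RT-PCR and HpaI cut, with activity fitted upward from DMSO.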

[7] = target: Bile acid receptor (Homo sapiens) (UniProt Q96RI1); experiment: ATG_FXR_TRANS: Attagene TRANS-FACTORIAL HepG2 Assay for Farnesoid X Receptor (FXR) (AID 2282979; active = hit-call score of the fitted dose curve at least 0.9, where 1 is the maximum;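 note: hits raise reporter mRNA above DMSO so AC50 marks FXR activation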); settings: HepG2 Attagene TRANS FXR-GAL4 reporter transcription
In short: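 After 24 h chemical treatment of transfected HepG2 cells, GAL4-UAS reporter transcripts driven by an exogenous FXR-GAL4 fusion were measured by RT-PCR and capillary electrophoresis. Increases over DMSO were fitted.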

[8] = target: Oxysterols receptor LXR-alpha (Homo sapiens) (UniProt Q13133); experiment: ATG_LXRa_TRANS: Attagene TRANS-FACTORIAL HepG2 Assay for human Liver X Receptor alpha (LXRa) (AID 2282980; active = hit-call score of the fitted dose curve at least 0.9, where 1 is the maximum); settings: HepG2 Attagene TRANS reporter, LXRa transactivation
In short: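 In this multiplexed TRANS system, compounds act on HepG2 cells carrying GAL4-UAS reporter units and a receptor-GAL4 fusion for 24 h. Induced reporter RNA is amplified, fluorescently labelled and sized by capillary electrophoresis, with DMSO as baseline.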

[9] = target: Oxysterols receptor LXR-beta (Homo sapiens) (UniProt P55055); experiment: ATG_LXRb_TRANS: Attagene TRANS-FACTORIAL HepG2 Assay for human Liver X Receptor beta (LXRb) (AID 2282981; active = hit-call score of the fitted dose curve at least 0.9, where 1 is the maximum); settings: HepG2 Attagene TRANS GAL4-LXRb reporter, mRNA
In short: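 After 24 h chemical treatment of transfected HepG2 cells carrying exogenous NR-Gal4 chimeras, reporter mRNA was quantified by fluorescent RT-PCR and capillary electrophoresis; activity taken as increase over DMSO controls.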

[10] = ATG_M_06_TRANS: Attagene TRANS-FACTORIAL HepG2 Assay for M06 Transcription Factor (Internal Marker) (AID 2282983; active = hit-call score of the fitted dose curve at least 0.9, where 1 is the maximum); settings: HepG2 Attagene TRANS M06 internal marker reporter
In short: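 Multi-reporter-transfected HepG2, 24 h treatment; reporter transcripts quantified via RT-PCR, primer-extension labelling and CE. DMSO-normalized gain-of-signal fit.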

[11] = target: Transcriptional activator Myb (Homo sapiens) (UniProt P10242); experiment: ATG_Myb_CIS: Attagene CIS-FACTORIAL HepG2 Assay for human Myeloblastosis (Myb) Proto-Oncogene Transcription Factor (AID 2282986); settings: HepG2 Attagene CIS-FACTORIAL Myb reporter transcription; actives raise or lower the signal
In short: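 HepG2 cells were transiently transfected with cis-regulated multiple reporter transcription units reflecting endogenous Myb activity, then exposed to compound for 24 hours. Reporter mRNA was measured by RT-PCR with capillary electrophoresis; bidirectional fitting versus DMSO baseline.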

[12] = target: Nuclear respiratory factor 1 (Homo sapiens) (UniProt Q16656); experiment: ATG_NRF1_CIS: Attagene CIS-FACTORIAL HepG2 Assay for human Nuclear Respiratory Factor 1 (NRF1) Orphan Gene (AID 2282987); settings: HepG2 NRF1 cis-element reporter, Attagene multiplex; actives raise or lower the signal
In short: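 HepG2 cells transiently transfected with multiple reporter transcription units under cis-regulatory promoter control, so endogenous transcription-factor activity is read. After 24 h compound exposure, reporter mRNA quantified by RT-PCR, fluorescent labelling, HpaI digestion and capillary electrophoresis; bidirectional fitting versus DMSO.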

[13] = target: Glucocorticoid receptor (Homo sapiens) (UniProt P04150); experiment: ATG_GR_TRANS: Attagene TRANS-FACTORIAL HepG2 Assay for human Glucocorticoid Receptor (GR) (AID 2282978; active = hit-call score of the fitted dose curve at least 0.9, where 1 is the maximum;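 note: activators score as hits since higher reporter transcript over DMSO is fitted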); settings: HepG2 Attagene TRANS GR reporter, mRNA transcription
In short: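 HepG2 cells transiently transfected with multiplexed reporter units in which chimeric NR-GAL4 proteins drive GAL4-UAS reporters; 24 h compound exposure. Reporter mRNA measured by RT-PCR, 6-FAM labelling, HpaI digestion and capillary electrophoresis; gain-of-signal fitted versus DMSO.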

[14] = ATG_M_32_TRANS: Attagene TRANS-FACTORIAL HepG2 Assay for M32 Transcription Factor (Internal Marker) (AID 2282984; active = hit-call score of the fitted dose curve at least 0.9, where 1 is the maximum); settings: HepG2 Attagene TRANS M32 internal marker reporter
In short: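 Internal background reporter in transfected HepG2: after 24 h chemical exposure, RNA reverse-transcribed, reporter cDNA amplified, fluorescently labelled and HpaI-cut, then sized by capillary electrophoresis. Gain of signal fitted against DMSO control.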

[15] = target: Nuclear receptor subfamily 4 group A member 2 (Homo sapiens) (UniProt P43354); experiment: ATG_NURR1_TRANS: Attagene TRANS-FACTORIAL HepG2 Assay for human Nuclear Receptor Related Protein 1 (NURR1) (AID 2282985; active = hit-call score of the fitted dose curve at least 0.9, where 1 is the maximum); settings: HepG2 Attagene TRANS reporter, mRNA readout
In short: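 Reporter transcript induction, measured by RT-PCR with fluorescent labelling, HpaI digestion and capillary electrophoresis, after 24 hr dosing of human HepG2 cells transiently expressing an exogenous NR-Gal4 fusion with GAL4-UAS-driven reporters; DMSO as baseline.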

[16] = target: Hepatocyte nuclear factor 4-alpha (Homo sapiens) (UniProt P41235); experiment: ATG_HNF4a_TRANS: Attagene TRANS-FACTORIAL HepG2 Assay for human Hepatocyte Nuclear Factor 4 alpha (HNF4a) (AID 2282982; active = hit-call score of the fitted dose curve at least 0.9, where 1 is the maximum); settings: HepG2 HNF4a transactivation reporter, mRNA readout
In short: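 Activity of an exogenous HNF4a–Gal4 fusion scored as induced GAL4-UAS reporter transcripts after 24 h chemical exposure of transfected human HepG2 cells. Read-out via RT-PCR with 6-FAM labelling and capillary electrophoresis; rise over DMSO baseline.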

[17] = target: Estrogen-related receptor gamma (Homo sapiens) (UniProt P62508); experiment: ATG_ERRg_TRANS: Attagene TRANS-FACTORIAL HepG2 Assay for human Estrogen-Related Receptor gamma (ERRg) (AID 2282977; active = hit-call score of the fitted dose curve at least 0.9, where 1 is the maximum;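 note: hits increase reporter signal over DMSO so potencies reflect activators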); settings: HepG2 Attagene TRANS reporter, ERRg transactivation
In short: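 Exogenous NR-Gal4 chimera activity measured as reporter transcript induction after 24 h in transiently transfected HepG2 cells. RNA reverse-transcribed, PCR-amplified, 6-FAM-labelled and resolved by capillary electrophoresis; increase over DMSO baseline.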

Measured: outcome

Chain of Bile acid receptor (Homo sapiens) (Q96RI1 whole entry, looked up, the tested form may be a part): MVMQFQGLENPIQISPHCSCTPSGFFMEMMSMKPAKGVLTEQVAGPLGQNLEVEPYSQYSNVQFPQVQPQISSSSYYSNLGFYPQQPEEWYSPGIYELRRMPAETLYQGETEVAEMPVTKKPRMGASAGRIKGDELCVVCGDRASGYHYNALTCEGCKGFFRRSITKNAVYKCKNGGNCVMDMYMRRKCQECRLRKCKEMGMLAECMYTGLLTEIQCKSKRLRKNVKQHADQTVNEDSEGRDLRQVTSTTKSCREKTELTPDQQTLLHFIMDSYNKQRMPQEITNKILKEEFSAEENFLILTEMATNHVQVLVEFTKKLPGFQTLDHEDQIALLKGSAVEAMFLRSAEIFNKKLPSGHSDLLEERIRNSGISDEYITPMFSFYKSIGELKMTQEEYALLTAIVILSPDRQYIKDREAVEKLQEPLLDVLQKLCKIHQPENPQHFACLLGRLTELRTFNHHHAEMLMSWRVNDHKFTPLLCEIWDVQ
Chain of X-box-binding protein 1 (Homo sapiens) (P17861 whole entry, looked up): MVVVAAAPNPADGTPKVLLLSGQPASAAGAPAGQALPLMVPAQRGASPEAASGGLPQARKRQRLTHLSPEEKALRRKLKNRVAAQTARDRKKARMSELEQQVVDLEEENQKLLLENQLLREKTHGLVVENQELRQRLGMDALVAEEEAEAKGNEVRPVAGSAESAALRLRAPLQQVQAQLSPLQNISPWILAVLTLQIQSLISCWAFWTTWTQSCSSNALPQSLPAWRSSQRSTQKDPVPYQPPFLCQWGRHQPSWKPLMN
Chain of Hepatocyte nuclear factor 4-alpha (Homo sapiens) (P41235 whole entry, looked up, the tested form may be a part): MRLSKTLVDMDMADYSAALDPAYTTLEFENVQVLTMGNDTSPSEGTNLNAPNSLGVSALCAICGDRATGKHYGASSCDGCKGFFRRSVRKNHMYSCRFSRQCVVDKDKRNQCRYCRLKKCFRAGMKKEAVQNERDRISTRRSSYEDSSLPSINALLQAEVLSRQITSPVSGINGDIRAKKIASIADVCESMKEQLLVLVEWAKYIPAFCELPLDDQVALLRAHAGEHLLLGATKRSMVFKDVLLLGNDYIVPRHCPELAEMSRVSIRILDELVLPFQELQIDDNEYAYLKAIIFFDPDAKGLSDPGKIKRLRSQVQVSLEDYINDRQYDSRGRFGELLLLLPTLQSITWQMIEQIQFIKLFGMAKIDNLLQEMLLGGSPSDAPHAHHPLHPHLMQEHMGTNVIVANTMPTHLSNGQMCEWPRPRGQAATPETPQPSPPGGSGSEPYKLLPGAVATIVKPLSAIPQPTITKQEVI
Chain of Nuclear respiratory factor 1 (Homo sapiens) (Q16656 whole entry, looked up): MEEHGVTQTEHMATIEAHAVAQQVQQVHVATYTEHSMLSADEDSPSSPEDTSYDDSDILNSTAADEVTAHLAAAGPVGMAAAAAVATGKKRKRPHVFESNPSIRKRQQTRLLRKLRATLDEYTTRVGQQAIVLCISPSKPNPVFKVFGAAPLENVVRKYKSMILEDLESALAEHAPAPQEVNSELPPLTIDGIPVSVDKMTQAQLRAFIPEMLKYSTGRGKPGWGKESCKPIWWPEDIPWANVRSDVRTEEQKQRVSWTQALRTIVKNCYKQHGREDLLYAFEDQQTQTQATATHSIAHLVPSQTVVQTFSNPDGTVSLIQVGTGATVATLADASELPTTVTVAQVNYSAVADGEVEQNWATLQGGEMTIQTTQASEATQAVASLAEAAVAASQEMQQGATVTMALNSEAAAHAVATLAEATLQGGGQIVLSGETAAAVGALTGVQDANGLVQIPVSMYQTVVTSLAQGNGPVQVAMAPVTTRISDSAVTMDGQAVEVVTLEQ
Chain of Oxysterols receptor LXR-beta (Homo sapiens) (P55055 whole entry, looked up, the tested form may be a part): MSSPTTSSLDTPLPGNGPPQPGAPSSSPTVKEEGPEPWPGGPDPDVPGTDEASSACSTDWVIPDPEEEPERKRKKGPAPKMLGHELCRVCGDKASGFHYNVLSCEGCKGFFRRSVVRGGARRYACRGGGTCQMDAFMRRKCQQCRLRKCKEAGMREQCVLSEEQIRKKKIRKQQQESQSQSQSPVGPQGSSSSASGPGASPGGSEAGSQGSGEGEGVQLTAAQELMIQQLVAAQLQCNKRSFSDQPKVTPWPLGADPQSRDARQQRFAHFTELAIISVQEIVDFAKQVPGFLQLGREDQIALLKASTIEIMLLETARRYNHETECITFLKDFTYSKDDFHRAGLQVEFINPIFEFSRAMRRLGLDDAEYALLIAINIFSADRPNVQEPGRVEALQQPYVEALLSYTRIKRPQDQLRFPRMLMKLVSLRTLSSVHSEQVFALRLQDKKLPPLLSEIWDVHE
Chain of Transcriptional activator Myb (Homo sapiens) (P10242 whole entry, looked up): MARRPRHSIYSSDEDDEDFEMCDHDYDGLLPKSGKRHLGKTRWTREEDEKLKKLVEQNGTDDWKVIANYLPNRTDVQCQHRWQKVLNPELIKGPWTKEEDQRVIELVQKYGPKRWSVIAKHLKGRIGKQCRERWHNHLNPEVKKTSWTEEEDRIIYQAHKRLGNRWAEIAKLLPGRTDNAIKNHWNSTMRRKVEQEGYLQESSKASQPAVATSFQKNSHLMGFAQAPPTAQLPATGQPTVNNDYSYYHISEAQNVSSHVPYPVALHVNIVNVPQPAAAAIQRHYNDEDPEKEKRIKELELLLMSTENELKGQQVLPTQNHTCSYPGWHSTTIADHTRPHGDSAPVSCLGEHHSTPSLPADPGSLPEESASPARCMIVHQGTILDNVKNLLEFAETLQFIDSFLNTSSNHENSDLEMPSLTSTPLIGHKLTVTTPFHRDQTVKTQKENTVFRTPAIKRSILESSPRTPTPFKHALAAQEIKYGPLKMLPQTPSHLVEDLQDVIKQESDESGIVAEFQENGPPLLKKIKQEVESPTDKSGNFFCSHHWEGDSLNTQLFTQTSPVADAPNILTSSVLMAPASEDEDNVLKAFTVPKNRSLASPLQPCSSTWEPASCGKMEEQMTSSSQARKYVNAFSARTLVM
Chain of Nuclear receptor subfamily 4 group A member 2 (Homo sapiens) (P43354 whole entry, looked up, the tested form may be a part): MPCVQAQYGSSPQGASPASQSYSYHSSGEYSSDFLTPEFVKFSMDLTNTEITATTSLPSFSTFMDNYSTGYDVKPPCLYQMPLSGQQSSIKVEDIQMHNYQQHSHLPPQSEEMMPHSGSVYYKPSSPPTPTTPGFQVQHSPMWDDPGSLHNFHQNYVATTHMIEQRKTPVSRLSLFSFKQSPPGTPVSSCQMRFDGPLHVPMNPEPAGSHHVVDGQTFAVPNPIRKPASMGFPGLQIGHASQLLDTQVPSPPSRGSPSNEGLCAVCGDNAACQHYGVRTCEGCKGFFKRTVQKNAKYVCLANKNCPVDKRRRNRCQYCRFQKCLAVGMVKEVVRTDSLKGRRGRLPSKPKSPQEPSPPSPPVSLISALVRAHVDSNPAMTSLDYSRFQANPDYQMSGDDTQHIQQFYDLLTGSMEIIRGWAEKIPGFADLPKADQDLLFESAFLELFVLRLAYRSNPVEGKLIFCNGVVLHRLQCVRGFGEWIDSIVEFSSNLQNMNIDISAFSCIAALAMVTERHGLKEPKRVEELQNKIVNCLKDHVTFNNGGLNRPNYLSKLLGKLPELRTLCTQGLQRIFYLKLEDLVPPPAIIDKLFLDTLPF
Chain of Estrogen-related receptor gamma (Homo sapiens) (P62508 whole entry, looked up, the tested form may be a part): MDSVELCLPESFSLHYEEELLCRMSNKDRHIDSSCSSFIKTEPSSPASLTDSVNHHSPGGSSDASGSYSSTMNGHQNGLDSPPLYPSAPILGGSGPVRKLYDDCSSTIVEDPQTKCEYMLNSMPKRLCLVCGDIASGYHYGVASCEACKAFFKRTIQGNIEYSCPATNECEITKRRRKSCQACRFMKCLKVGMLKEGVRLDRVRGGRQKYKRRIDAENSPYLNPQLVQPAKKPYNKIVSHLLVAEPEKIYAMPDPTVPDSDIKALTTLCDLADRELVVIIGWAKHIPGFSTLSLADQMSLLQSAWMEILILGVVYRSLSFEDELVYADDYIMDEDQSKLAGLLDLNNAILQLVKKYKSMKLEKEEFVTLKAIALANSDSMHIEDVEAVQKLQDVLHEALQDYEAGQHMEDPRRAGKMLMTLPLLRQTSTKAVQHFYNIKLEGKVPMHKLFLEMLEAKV
Chain of Glucocorticoid receptor (Homo sapiens) (P04150 whole entry, looked up, the tested form may be a part): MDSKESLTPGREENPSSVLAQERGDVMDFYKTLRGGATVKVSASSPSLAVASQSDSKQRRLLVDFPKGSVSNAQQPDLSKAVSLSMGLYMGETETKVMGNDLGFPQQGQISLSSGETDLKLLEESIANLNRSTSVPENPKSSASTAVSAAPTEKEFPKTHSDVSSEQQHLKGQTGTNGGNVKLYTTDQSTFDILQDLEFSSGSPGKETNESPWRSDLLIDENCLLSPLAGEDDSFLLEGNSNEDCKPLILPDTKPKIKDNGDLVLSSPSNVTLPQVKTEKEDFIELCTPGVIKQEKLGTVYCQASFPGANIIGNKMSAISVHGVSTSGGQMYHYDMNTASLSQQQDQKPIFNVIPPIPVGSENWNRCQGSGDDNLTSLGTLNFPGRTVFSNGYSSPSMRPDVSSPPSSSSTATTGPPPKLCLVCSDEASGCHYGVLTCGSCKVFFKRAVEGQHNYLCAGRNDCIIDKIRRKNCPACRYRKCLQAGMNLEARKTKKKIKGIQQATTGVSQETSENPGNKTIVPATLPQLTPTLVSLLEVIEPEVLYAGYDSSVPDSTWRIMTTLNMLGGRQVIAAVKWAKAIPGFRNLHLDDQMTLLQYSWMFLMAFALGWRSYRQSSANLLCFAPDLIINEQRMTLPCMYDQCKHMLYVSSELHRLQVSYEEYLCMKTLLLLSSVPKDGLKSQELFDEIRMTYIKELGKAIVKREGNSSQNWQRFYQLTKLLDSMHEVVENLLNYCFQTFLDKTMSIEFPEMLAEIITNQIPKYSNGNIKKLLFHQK

CCC1(C)NC(=O)NC1=O (stereo not given)
not listed: [13] | [14] | [15] | [16] | [17]
inactive: all other assays above

CN(C)CCOc1ccc(/C(=C(/CCCl)c2ccccc2)c2ccccc2)cc1
not listed: [10] | [16] | [17]
inactive: all other assays above

CC1CC(O)CC(C)(C)C1 (stereo not given)
inactive: [1] | [2] | [3] | [4] | [5] | [6] | [14] | [11] | [12]

C=C(C)C(=O)OCCOCCOCCOC(=O)C(=C)C
inactive: [1] | [2] | [3] | [4] | [5] | [6] | [8] | [14] | [11]

c1ccc2[nH]cnc2c1
not listed: [9] | [10] | [13] | [17]
inactive: all other assays above

CCCN(CCC)S(=O)(=O)c1ccc(C(=O)O)cc1
not listed: [6] | [7] | [8] | [9] | [10] | [13] | [15]
inactive: all other assays above

CCOC(=O)[C@@H](C)Oc1ccc(Oc2nc3ccc(Cl)cc3o2)cc1
not listed: [6] | [13] | [16]
inactive: all other assays above

CCOC(=O)c1ccc(N)cc1
not listed: [9] | [10] | [14] | [17]
inactive: all other assays above

COS(=O)(=O)O
not listed: [13] | [14] | [15] | [17]
inactive: all other assays above

COc1ccc(CCO)cc1
not listed: [7] | [10] | [15] | [16] | [17]
inactive: all other assays above

CCOC(=O)CC(C)O (stereo not given)
not listed: [9] | [10] | [12] | [15] | [17]
inactive: all other assays above

COc1cc(Cl)c(OC)cc1N
not listed: [9] | [14] | [15] | [17]
inactive: all other assays above

CC(C)CCOC(=O)c1ccccc1
inactive: [1] | [2] | [3] | [4] | [5] | [6] | [14] | [11] | [12]

O=P(O)(O)O
not listed: [7] | [8] | [9] | [14] | [17]
inactive: all other assays above

COc1ccc(CCC(C)=O)cc1
not listed: [10] | [13] | [15] | [16] | [17]
inactive: all other assays above

CC(C)(C)c1ccc(C(=O)O)cc1
inactive: [1] | [2] | [3] | [4] | [5] | [6] | [11] | [12]

C=COCCOCCOC=C
not listed: [9] | [10] | [13] | [15] | [17]
inactive: all other assays above

CCCC(C)C(O)CC (stereo not given)
not listed: [7] | [10] | [13] | [14] | [16] | [17]
inactive: all other assays above

CCOC(=O)CCc1ccccc1
not listed: [8] | [10] | [13] | [16] | [17]
inactive: all other assays above

CCCCCC(C)=O
not listed: [7] | [9] | [14] | [15] | [16]
inactive: all other assays above

C[Si](C)(C)O[Si](C)(C)C
not listed: [10] | [13] | [15] | [17]
inactive: all other assays above

C=C(C)C(=O)OCCOCCOCCOCCOC(=O)C(=C)C
not listed: [7] | [8] | [9] | [13] | [14] | [15] | [17]
inactive: all other assays above
